Source: PubChem (National Center for Advancing Translational Sciences (NCATS))
The list is not random: actives were taken first. Their share in the collection is about 7.2%.
Marburg entry inh: blocks Marburg virus binding to or entry into cells; 300,000 tested, 1.8% active; Potency, µM (titrated, usually from 37.8 µM), for the others: at the highest dose activity change, negative = inhibition, hits mostly inhibitors; Marburg virus pseudotyped entry inhibition, cell reporter; AID 540276; calls by dose curve; tested in HEK293 cells
Sm TGR block: inhibitors of Schistosoma mansoni thioredoxin glutathione reductase; purified TGR, DTNB reduction, TNB absorbance 405 nm; 360,000 tested, 3% active; Potency, µM (doses to about 114 µM), for inactives: at the highest dose activity change, negative = inhibition, usual class: inhibitors; Q962Y6; further: nearly all actives have a fitted effect of over 60% in size
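TGR 20 nM + NADPH 100 uM (dispensed conc.), cpd preinc 15 min RT; start with NADPH (500 uM addition) then DTNB (15 mM addition). Kinetic TNB absorbance, 405 nm filter. Four-parameter Hill fit across titration.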
Lassa entry inh: blocks Lassa virus binding to or entry into cells; AID 540256; Potency, µM (series often up to 37.9 µM), inactives show top-dose activity change, negative = inhibition, usual class: inhibitors; 300,000 tested, 1.2% active; Lassa virus pseudotype entry inhibition, cell reporter; calls by dose curve; tested in HEK293 cells; further: nearly all actives have a fitted effect of over 50% in size
FMDV inh: antivirals against foot and mouth disease virus; FMDV antiviral cell-based qHTS; Potency, µM (highest dose often 57.9 µM), for the others: at the highest dose activity change, negative = inhibition, actives largely listed as inhibitors; 410,000 tested, 1.2% active; calls by dose curve; tested in HEK293T cells; further: read-out not given here; nearly all actives have a fitted effect of over 45% in size
HCV inhibitor: blocks hepatitis C virus; Potency, µM (top dose mostly 41.8 µM), inactives show at the highest dose activity change, negative = inhibition, most hits filed as inhibitors; 340,000 tested, 3.4% active; AID 651820; Huh7.5.1 HCVcc-Cre infection, luciferase reporter, 44 h
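After 44 h co-culture of compound, cells and HCVcc-Cre (~0.5 moi), substrate is added for 15 min at room temperature and luciferase measured over 15 sec. Cells were seeded at 1,000/well and pre-cultured 4 h.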
RE007 growth inh: less growth of the S. pombe RE007 Vpr strain. S. pombe RE007 Vpr strain, BacTiter-Glo ATP luminescence, 24 h. Potency, µM (doses to about 92.2 µM), for inactives: at the highest dose activity change, negative = less growth, actives largely listed as inhibitors. 360,000 tested, 0.21% active. AID 651644; active means well fitted falling curve with a large enough effect; inconclusive means small, poorly fitted or top-dose-only effect; inactive means no such curve, though single readings can be large or run the other way; further: nearly all actives have a fitted effect of over 50% in size
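Fission yeast RE007 carrying one integrated HIV-1 vpr copy, seeded at OD 0.01 in PMG+AL medium with 23 nL pinned compound. Grown 24 h at 30 degrees; viability read by BacTiter-Glo luminescence after 5 min.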
An asterisk follows results filed as active; ? = inconclusive; . = no result shown; ! = not active in a repeat; [ ] = remark or other dose. Unless noted, the call rests on the fitted dose curve; in most records, active means well fitted curve in the direction sought with a large enough effect; inconclusive means small, poorly fitted or top-dose-only effect, or another doubt; inactive means no such curve, though single readings can be large; an effect the other way counts as inactive or inconclusive. On the % scale 0 is the no-effect control and ±100 the full control effect; potency means the concentration at half of the fitted maximal effect.

SMILES	Marburg entry inh	Sm TGR block	Lassa entry inh	FMDV inh	HCV inhibitor	RE007 growth inh
Cc1cc(/C=C2\C(=O)NC(=O)N(c3ccccc3)C2=O)c(C)n1-c1ccc(C(=O)O)c(Cl)c1	.	28µM*	.	-8%	3%	6%
COc1ccc(NC(=O)Nc2ccccc2SC)cc1OC	.	4%	.	61%	?	-22%
CCCCCCCCCCCCC/C=C/[C@@H](O)[C@H](CO)NCCCCCCCC	.	.	.	12%[6.7 µM]	.	.
CCOC(=O)c1sc(NC(=O)C2c3ccccc3Oc3ccccc32)c(C(=O)OCC)c1C	-17%[46.1 µM]	4%	-3%[46.1 µM]	0%	.	.
O=C1ON=C(c2ccccc2)/C1=C/c1cccnc1	.	-33%	.	4%	22%	10%
CC(C)Oc1ccc(C(=O)OCC(=O)NC(=O)NC2CCCC2)cc1	.	-14%	.	0%	-14%	-4%
CN(C)C(=O)c1ccc(NC(=O)c2ccc(-c3ccc(Cl)cc3)o2)cc1	?	32µM*	2%	-3%	?	6%
NCCSC1CC(=O)N(c2ccc(F)cc2)C1=O (stereo unspecified)	-12%	?	10%	15%	12%	-1%
Cc1cccc(N2CCN(C(=O)Cn3c(-c4cccs4)cc4ccccc43)CC2)c1C	.	1%	-12%[46.1 µM]	-13%	.	.
COc1ccc(C(=O)Nc2ccc(-c3cc(C(F)(F)F)nn3-c3ccccc3)cc2)cc1OC	.	10%	?	?	.	.
CCS(=O)(=O)c1cc([N+](=O)[O-])c(Sc2ccccc2NC(C)=O)s1	?	2.8µM*	?	16µM*	8%	8%
Brc1ccc(-c2ccc(C3Nc4cccc5cccc(c45)N3)o2)cc1	.	35µM*	.	.	.	.
CCCn1c(SCC(=O)Nc2cccc(S(=O)(=O)N(C)C)c2)nc2ccccc2c1=O	11µM*	4%	-16%[46.1 µM]	11%	?	-5%
CC(Oc1ccc(Br)cc1)C(=O)Nc1ccc(S(=O)(=O)N(C)C2CCN(C)CC2)cc1 (stereo unspecified)	?	1%	?	-8%	6.3µM*	1%
CCOC(=O)c1ccc(NC(=O)CSc2nc3c(cc2C#N)N2CCC3CC2)cc1	?	1%	-15%[46.1 µM]	13µM*	.	.
COC(=O)c1cccc(C(=O)N2CCc3c(C(=O)OC)c(OCc4ccccn4)cc(=O)n3CC2)c1	.	.	.	-8%	.	.
COCCN1C(=O)C2=C(C1=O)C1N(C)c3ccccc3[C@@]13C[C@@H](CO)N(C(=O)CCC(=O)OC)C3=N2 (stereo partly specified)	5%[14.2 µM]	.	.	.	.	.
CCC(C)c1ccc(S(=O)(=O)N2CCN(C(C)C(=O)NC3CCCC3)CC2)cc1 (stereo unspecified)	-21%	3%	2.8µM*	-7%	?	-15%
Cc1ccc(S(=O)(=O)N2CCN(C(=O)c3ccccc3OCc3c(C)noc3C)CC2)cc1	.	8%	.	0%	0.56µM*	-2%
CCCCn1c(N)c(N(Cc2ccccc2OC)C(=O)CC2OC(=O)c3ccccc32)c(=O)[nH]c1=O (stereo unspecified)	-7%	-2%	-2%	1%	-8%	2%
CCOc1ccc(CCNC(=O)c2ccc(C)c(S(=O)(=O)N3CCOCC3)c2)cc1OCC	?	.	?	22µM*	10µM*	2%
Cc1ccnn1CC(=O)N1CCOc2c(cc(-c3ncc(C(F)(F)F)cc3Cl)cc2OCC2CCCO2)C1 (stereo unspecified)	.	.	.	6%	.	.
CCOc1cc(/C=N/Nc2nnc(C)n2N)ccc1O	.	50µM*	.	-19%	16%	7%
Cc1nn(C2CCS(=O)(=O)C2)c(Cl)c1/C=C/C(=O)OCC(=O)c1cc(C)n(-c2ccc(F)cc2)c1C (stereo unspecified)	?	-10%	?	?	4µM*	-21%
N#C/C(=C\C=C\c1ccccc1[N+](=O)[O-])c1nc(-c2ccc3c(c2)OCO3)cs1	-6%	-6%	-1%	.	11µM*	-2%
SMILES	Marburg entry inh	Sm TGR block	Lassa entry inh	FMDV inh	HCV inhibitor	RE007 growth inh
Oc1cc2c(cc1O)[C@@H](c1ccccc1)CNCC2	-21%	-24%	-25%	?	2%[8.37 µM]	7%[18.4 µM]
Cc1ccc(S(=O)(=O)N2CCN(C(=O)C3CCN(C(=O)c4ccc(F)cc4)CC3)CC2)c(C)c1	?	-1%	?	?	11µM*	0%
CN(Cc1ccco1)c1ncncc1-c1ccccc1C(F)(F)F	.	.	.	-9%	.	.
COc1cc(C(=O)NCCc2ccc3c(c2)OCO3)cc(OC)c1OC	-12%[46.1 µM]	.	-23%[46.1 µM]	-2%	-9%	-3%
Cc1ccc2[nH]c(=O)c(CN(CC3CCCO3)S(=O)(=O)c3c(C)ccc4nsnc34)cc2c1 (stereo unspecified)	?	-27%	?	?	-19%	-9%
CSc1nc(NCCOCCO)c2sc3nc(-c4ccco4)c4c(c3c2n1)CCC4	?	3.2µM*	?	40µM*	?	1%
COC1=CC2C(=O)C(C(c3ccccc3)C2C)C1(C)O (stereo unspecified)	1%[14.2 µM]	.	.	.	.	.
[N-]=[N+]=NC(c1ccccc1)C(NC(=O)c1cc(C(F)(F)F)cc(C(F)(F)F)c1)c1ccccc1 (stereo unspecified)	.	.	.	25µM*	.	6%
Cc1ccc(CN2CCN(C3CCN(C(=O)c4ccccc4)CC3)C(=O)C2=O)cc1	.	-3%	26%[46.1 µM]	-18%	.	.
COc1ccc(C(=O)CN2CCN(c3ccc(F)cc3)CC2)cc1OC	0%	35µM*	25%	-9%	-10%	-23%
CC(C)(C)c1ccc(OCCSc2nc(-c3cccs3)nc3cc(=O)[nH]n23)cc1	.	?	2%[46.1 µM]	-29%	.	.
O=C(NC1CC2CCCC(C1)N2Cc1ccccc1)c1cccc(Cl)c1 (stereo unspecified)	1.3µM*	24%	1%	-12%	-7%	-2%
COc1ccc(S(=O)(=O)c2c(Nc3ccc(C)cc3)sc(C(=O)c3ccc4c(c3)OCO4)c2N)cc1	.	-2%	-1%[46.1 µM]	-7%	.	.
NC(=O)C(=CNc1nc(-c2ccc(Cl)c(Cl)c2)cs1)C(N)=O	.	2.2µM*	.	.	.	.
Cc1cc(=O)oc(C)c1C(=O)Nc1ccc2ncccc2c1	1%	-2%	0%	-11%	4%	7%
CCN(CC)S(=O)(=O)c1ccc2c(c1)N(CC(=O)Nc1c(C)cc(C)cc1C)C(=O)CS2	?	6%	.	5%	.	.
O=C(c1ccco1)N1CCN(CC(O)COc2ccc(Br)cc2)CC1 (stereo unspecified)	-3%	45µM*	-16%	-27%	-10%	8%
Cc1ccc(-c2cc(-c3ccc(Cl)cc3)c(C#N)c(N)n2)o1	?	3.5µM*	?	-15%	11%	-20%
CO[C@H](C1CCCCC1)[C@H](C)/C=C/CC(=O)OCCCc1ccccc1	5%[14.2 µM]	.	.	.	.	.
CCN(Cc1ccc(C#CCCO)cc1)CC1CCCN(CCc2cccc(OC)c2)C1 (stereo unspecified)	.	-12%	.	-20%	11µM*	-12%
CCCOc1ccc(N2C(=O)CC(N3CCC(c4nncn4CC)CC3)C2=O)cc1 (stereo unspecified)	3%	?	-12%	-22%	3%	13µM*
CCOC(=O)N1CCC(n2c(SCC(=O)N3CCC(C)CC3)nc3ccccc3c2=O)CC1	-65%	-25%	?	?	13µM*	7%
